# PubChem BioAssay (EPA / NIEHS)
# Active and inactive are the calls of the source. How the source made its calls: active means hit-call score of the fitted dose curve at least 0.9, where 1 is the maximum; inactive means score below 0.9.
# Biological target: Transcriptional activator Myb (Homo sapiens) (UniProt P10242)
# Test: ATG_Myb_CIS: Attagene CIS-FACTORIAL HepG2 Assay for human Myeloblastosis (Myb) Proto-Oncogene Transcription Factor (AID 2282986)
# Details: HepG2 Attagene CIS-FACTORIAL Myb reporter transcription; actives raise or lower the signal
# Experimental: ATG_CIS is a cell-based, multiplexed-readout assay that uses HepG2, a human liver cell line, with measurements taken at 24 hours after chemical dosing in a 24-well plate.ATG_Myb_CIS is one of 52 assay component(s) measured or calculated from the ATG_CIS assay. It is designed to make measurements of mRNA induction, a form of inducible reporter, as detected with fluorescence intensity signals by Reverse transcription polymerase chain reaction (RT-PCR) and Capillary electrophoresis technology.Data from the assay component ATG_Myb_CIS was analyzed into 1 assay endpoint. This assay endpoint, ATG_Myb_CIS, was analyzed with bidirectional fitting relative to DMSO as the negative control and baseline of activity. Using a type of inducible reporter, measures of mRNA for gain or loss-of-signal activity can be used to understand the reporter gene at the transcription factor-level as they relate to the gene MYB. Furthermore, this assay endpoint can be referred to as a primary readout, because this assay has produced multiple assay endpoints where this one serves a reporter gene function. To generalize the intended target to other relatable targets, this assay endpoint is annotated to the dna binding intended target family, where the subfamily is MYB proteins.
# Human liver HepG2 cells are transiently transfected with multiple reporter transcription units (MRTUs) in 6-well plates using FuGene 6 reagent (Roche; 3 ml FuGene/1 mg DNA). The MRTU constructs are regulated by a cis-regulating element (promoter). […] A major difference between the CIS and TRANS system is that in CIS activities of endogenous TFs are measured, whereas the TRANS assay evaluates changes in activities of exogenous, chimeric NR-Gal4 proteins. […] At the end of 24 hour incubation, total RNA was isolated using TriZol reagent (Invitrogen). The isolated RNA is then reverse-transcribed using oligo(dT) primer and Mo-MLV reverse transcriptase (Invitrogen) with DNAse I (Ambion) treatment for 30 min. The one-tenth of the produced cDNA was amplified by PCR using Taq DNA polymerase (Invitrogen) and two reporter sequence-specific primers. The PCR products were fluorescently labeled by primer extension with 6-arboxyfluorescein (6-FAM) 5'-labeled reporter sequence-specific primer (2 min at 95 C, 20 s at 68 C and 10 min at 72 C) and these products were digested with 5U of HpaI (New England Biolabs) for 2h at 37 C. The fragments were purified using Qiaquick PCR columns (Qiagen), analyzed on an ABI 3130xL genetic analyzer (Applied Biosystems) with peak positions identified by using a set of X-rhodamine (ROX)-labeled MapMarker1000 molecular weight standards (BioVentures). The raw capillary electrophoresis data was processed using Attagraph software (Attagene).
# Sequence of Transcriptional activator Myb (Homo sapiens) (P10242 whole entry, looked up): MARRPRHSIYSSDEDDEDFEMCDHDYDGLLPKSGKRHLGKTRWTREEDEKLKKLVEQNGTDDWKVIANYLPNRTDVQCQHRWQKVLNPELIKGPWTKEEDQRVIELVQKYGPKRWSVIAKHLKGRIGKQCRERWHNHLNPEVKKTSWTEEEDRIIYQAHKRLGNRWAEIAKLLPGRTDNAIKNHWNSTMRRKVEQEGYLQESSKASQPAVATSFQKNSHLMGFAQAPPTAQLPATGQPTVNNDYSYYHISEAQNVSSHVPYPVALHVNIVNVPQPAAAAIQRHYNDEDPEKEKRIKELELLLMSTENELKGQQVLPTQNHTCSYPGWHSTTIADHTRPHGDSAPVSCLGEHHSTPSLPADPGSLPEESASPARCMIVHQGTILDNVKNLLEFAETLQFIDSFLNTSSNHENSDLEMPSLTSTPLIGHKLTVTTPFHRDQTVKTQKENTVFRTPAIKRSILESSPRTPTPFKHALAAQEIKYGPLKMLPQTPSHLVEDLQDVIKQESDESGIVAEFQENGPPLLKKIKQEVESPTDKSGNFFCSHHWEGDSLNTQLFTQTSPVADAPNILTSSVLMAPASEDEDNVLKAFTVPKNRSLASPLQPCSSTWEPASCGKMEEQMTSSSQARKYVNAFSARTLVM
Compound,outcome,AC50
CCOC(C)=O,inactive,–
C=CC(=C)CC/C=C(\C)CCC=C(C)C,inactive,–
CCCCCCCCC1CCC(=O)O1 (stereo not given),inactive,–
CN(Cc1cnc2nc(N)nc(N)c2n1)c1ccc(C(=O)N[C@@H](CCC(=O)O)C(=O)O)cc1,inactive,–
CCC(C)c1ccccc1O (stereo not given),inactive,–
O=C1OC(=O)C(F)(F)C1(F)F,inactive,–
CN(CCO)S(=O)(=O)C(F)(F)C(F)(F)C(F)(F)C(F)(F)C(F)(F)C(F)(F)C(F)(F)C(F)(F)F,inactive,–
CCCCCCCCCCCCCC[n+]1ccccc1,inactive,–
O=C(F)C(F)(F)C(F)(F)C(F)(F)C(F)F,inactive,–
COc1ccc(C#N)cc1,inactive,–
CCCCCCCCC(C)=O,inactive,–
O=C(NO)c1ccccc1,inactive,–
FC(F)(F)C(F)(F)C(F)(F)C(F)(F)I,inactive,–
CNNCc1ccc(C(=O)NC(C)C)cc1,inactive,–
CC(C)[C@@H]1CC[C@@H](C)C[C@H]1O,inactive,–
Cc1ccccc1C(OCCN(C)C)c1ccccc1 (stereo not given),inactive,–
COc1ccccc1NC(=O)c1cc2ccccc2cc1O,–,121 µM (active)
c1ccc(CNc2ncnc3c2ncn3C2CCCCO2)cc1 (stereo not given),inactive,–
Nc1ccc(O)c(C(=O)O)c1,inactive,–
CCCCN(C)C,inactive,–

Compound,outcome,AC50
CC=O,inactive,–
CC1=NN(c2ccccc2)C(=O)C1,inactive,–
CCC1CO1 (stereo not given),inactive,–
CN(C)c1ccc(C(=C2C=CC(=[N+](C)C)C=C2)c2ccccc2)cc1,inactive,–
O=CC(F)(F)C(F)(F)C(F)(F)C(F)F,inactive,–
c1ccc2c(c1)CCC2,inactive,–
O=c1cc(-c2ccccc2)oc2ccc3ccccc3c12,inactive,–
C=CC(=O)OCCN(CC)CC,inactive,–
Cc1ccccc1OCC(=O)O,–,164 µM (active)
C=CCOCC(CO)(CO)CO,inactive,–
O=C(O)CN(CCCN(CC(=O)O)CC(=O)O)CC(=O)O,inactive,–
O=C(c1cc(O)c(O)c(O)c1)c1ccc(O)c(O)c1O,inactive,–
CC1COCc2cc3c(cc21)C(C)(C)C(C)C3(C)C (stereo not given),–,162 µM (active)
NCc1cccc(CN)c1,inactive,–
CC(C)C=O,inactive,–
CCCCCC(C)OC(=O)COc1ccc(Cl)c2cccnc12 (stereo not given),inactive,–
O=C(CCCN1CCC(O)(c2ccc(Cl)cc2)CC1)c1ccc(F)cc1,inactive,–
FC(F)(F)N1C(F)(F)C(F)(F)OC(F)(F)C1(F)F,inactive,–
CC(C)c1c(C(=O)Nc2ccccc2)c(-c2ccccc2)c(-c2ccc(F)cc2)n1CC[C@@H](O)C[C@@H](O)CC(=O)O,inactive,–
CCCCCCCCCCCCCCCCCC[N+](C)(C)Cc1ccccc1,inactive,–
